High-throughput results from PubChem.
A selection: hits, their analogues and other compounds. The true share with any hit is near 12%.
JMJD2A Tudor – qHTS Assay for Inhibitors of JMJD2A-Tudor Domain; actives 4.4% (n = 390,000); Potency, µM (doses to about 114 µM), for inactives: at the highest dose activity change, negative = inhibition, most hits filed as inhibitors; Lysine-specific demethylase 4A (Homo sapiens), O75164; AlphaScreen JMJD2A-Tudor / H3K4me3 peptide binding; AID 504339, 2011; note: potency is the fitted concentration of half-maximal effect; % is set by controls: 0 for no effect and ±100 for the full control effect; nearly all actives have a fitted effect of over 50% in size
BAZ2B inh – qHTS Assay for Inhibitors of BAZ2B; Bromodomain adjacent to zinc finger domain protein 2B (Homo sapiens), Q9UIF8; Potency, µM (titrated, usually from 114 µM), without a hit: top-dose activity change, negative = inhibition, hits mostly inhibitors; actives 4.4% (n = 360,000); AID 504333, 2011; AlphaScreen BAZ2B-H3K14Ac peptide displacement; note: potency is the fitted concentration of half-maximal effect; % is set by controls: 0 for no effect and ±100 for the full control effect; nearly all actives have a fitted effect of over 60% in size
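In this displacement format the biotinylated H3(5-23) peptide acetylated at Lys14 serves as ligand at 50 nM, with BAZ2B at 50 nM in PBS pH 7.4 containing 0.01% Tween-20. Donor and acceptor beads are 10 ug/mL final.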
PLK1 PBD block – qHTS for Inhibitors of PLK1-PDB (polo-like kinase 1 - polo-box domain): Primary Screen | Serine/threonine-protein kinase PLK1 (Homo sapiens), P53350 | Plk1 PBD binding of FITC phosphopeptide, fluorescence polarization | Potency, µM, for the others: max response, negative = inhibition, hits mostly inhibitors | actives 2.8% (n = 360,000); note: potency is the fitted concentration of half-maximal effect; series mostly up to about 57 µM; % is set by controls: 0 for no effect and ±100 for the full control effect; nearly all actives have a fitted effect of over 65% in size
HP1b binding inh – HTS for Inhibitors of HP1-beta Chromodomain Interactions with Methylated Histone Tails. AlphaScreen HP1-beta / biotin-H3K9me3 peptide binding. Potency, µM (top dose mostly 114 µM), without a hit: at the highest dose activity change, negative = inhibition, most hits filed as inhibitors. actives 0.56% (n = 390,000); note: potency is the fitted concentration of half-maximal effect; nearly all actives have a fitted effect of over 70% in size
Target sequence (P83916 whole entry, looked up): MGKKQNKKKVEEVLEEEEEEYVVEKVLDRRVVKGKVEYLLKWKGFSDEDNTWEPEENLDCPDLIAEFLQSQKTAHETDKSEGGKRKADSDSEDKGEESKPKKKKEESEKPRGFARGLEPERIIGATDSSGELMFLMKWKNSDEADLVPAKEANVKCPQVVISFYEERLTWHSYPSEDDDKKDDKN
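HP1-beta protein (50 nM final) preincubated 30 min at room temperature with biotinylated H3(1-18)K9me3 peptide (50 nM) in PBS pH 7.4, 0.01% Tween-20, then compound added for 30 min. AlphaScreen streptavidin donor/nickel chelate acceptor beads (10 ug/mL final), 30 min dark, luminescence read.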
G9a block – qHTS Assay for Inhibitors of Histone Lysine Methyltransferase G9a. G9a H3K9 monomethylation, AlphaScreen, 2 h. Histone-lysine N-methyltransferase EHMT2 (Homo sapiens), Q96KQ7. Potency, µM (titrated, usually from 102 µM), for the others: at the top dose activity, negative = inhibition, most hits filed as inhibitors. actives 8.8% (n = 350,000). AID 504332, 2011; note: potency is the fitted concentration of half-maximal effect; % is set by controls: 0 for no effect and ±100 for the full control effect; nearly all actives have a fitted effect of over 75% in size
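Methyltransferase reactions run at room temperature for 2 h (20 nM enzyme, 500 nM biotin-H3K9 peptide, 20 uM SAM) after a 15 min compound preincubation; product detected by AlphaScreen beads and anti-H3K9me1 antibody.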
PI5P4Ka inh – qHTS for Inhibitors of phosphatidylinositol 5-phosphate 4-kinase (PI5P4K). Phosphatidylinositol 5-phosphate 4-kinase type-2 alpha (Homo sapiens), P48426. PI5P4Kalpha enzyme, ADP-Glo luminescence, 60 min; hits give low values. max response, %. actives 1.2% (n = 330,000). AID 652105, 2013; active = max response of -50% or lower; inconclusive = between -30% and -50%; inactive = -30% or higher; note: value at the top dose of about 77 µM; % is set by controls: 0 for no effect and ±100 for the full control effect
Target sequence (P48426 whole entry, looked up): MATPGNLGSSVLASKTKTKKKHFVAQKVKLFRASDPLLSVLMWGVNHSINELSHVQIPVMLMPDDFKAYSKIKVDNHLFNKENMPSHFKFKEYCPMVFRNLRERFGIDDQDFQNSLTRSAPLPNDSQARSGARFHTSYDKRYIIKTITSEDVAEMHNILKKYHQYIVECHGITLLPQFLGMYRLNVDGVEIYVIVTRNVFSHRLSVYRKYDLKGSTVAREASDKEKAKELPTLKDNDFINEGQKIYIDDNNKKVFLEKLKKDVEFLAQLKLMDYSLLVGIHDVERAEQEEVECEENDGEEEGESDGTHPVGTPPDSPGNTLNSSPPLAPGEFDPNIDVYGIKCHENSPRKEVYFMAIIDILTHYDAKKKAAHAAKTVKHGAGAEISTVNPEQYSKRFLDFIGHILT
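Controls without substrate or without enzyme flank wells where PI5P4Kalpha converts substrate using 5 microM ATP (final). Incubation lasts 60 minutes at room temperature; ADP formed is read by ADP-Glo luminescence.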
Active calls of the source: *; ? = inconclusive; . = no result given; [ ] = remark or other dose. Unless noted, calls come from the whole dose curve; as a rule, active = well fitted curve in the direction sought with a large enough effect; inconclusive = small, poorly fitted or top-dose-only effect, or another doubt; inactive = no such curve, though single readings can be large; an effect the other way counts as inactive or inconclusive.

SMILES | JMJD2A Tudor | BAZ2B inh | PLK1 PBD block | HP1b binding inh | G9a block | PI5P4Ka inh
Nc1nc(N)c(N=Nc2ccc(C(=O)O)cc2)c(N)n1 | -6% | -19% | -4% | 32% | ? | ?
COc1ccc(-c2csc3ncnc(N4CCN(c5ccccc5[N+](=O)[O-])CC4)c23)cc1 | ? | ? | -20% | ? | 14µM* | 15
O=C(Nc1ncn[nH]1)c1c(Cl)ccc(Cl)c1Cl | -2% | 31% | -2% | 31% | 24%[59 µM] | 1
NC(=O)C[C@@H](N)C(=O)O | . | . | . | . | 37%[59 µM] | .
Cn1nc(C(=O)NC2CCCCC2)c2c1-c1ccccc1S(=O)(=O)C2 | -7% | -6% | -6% | 73% | . | 9
CCOC(=O)c1c(C)[nH]c(C)c1C(=O)COC(=O)c1cc(OC)cc(OC)c1 | ? | ? | -12% | -24% | ? | 3
CN(C(=O)/C=C/c1ccco1)c1ccccc1C(=O)O | -11% | ? | -19% | 60% | 25µM* | 2
COc1ccc(NC(=O)c2oc3ccccc3c2NC(=O)COc2ccc(C(C)C)cc2)c(OC)c1 | -13% | -4% | . | 22% | 4%[59 µM] | .
CC(C)c1ccc(NC(=O)C2(C)Cc3ccccc3C(=O)O2)cc1 (stereo not drawn) | 3% | 8% | . | 33% | 5%[59 µM] | .
O=C(CCC(=O)Nc1ccccc1)NNS(=O)(=O)c1ccc(Cl)cc1 | ? | -19% | 19µM* | 28% | 6.3µM* | -19
N#CC1=C(N)NC(=S)C(C(N)=O)C1c1ccc([N+](=O)[O-])cc1 (stereo not drawn) | 89µM* | -34% | 27µM* | 7% | . | -56*
O=C(c1cccc2nc3ccccc3nc12)N1CCOCC1 | 79µM* | -9% | ? | -13% | 6%[12.7 µM] | -25
COc1ccccc1NCc1ccc([N+](=O)[O-])s1 | ? | 50µM* | -7% | ? | 7.9µM* | -13
CCOc1ccc(S(=O)(=O)N/N=C2/CCCC(=O)C2)cc1 | -26% | 1% | -12% | 26% | 10µM* | -3
COc1ccc(S(=O)(=O)n2oc(=O)cc2-c2ccccc2)cc1 | -15% | 56µM* | -17% | 13% | 40µM* | -1
Cc1c(Cl)cccc1NC(=O)c1ccc2c(c1)CCCN2S(C)(=O)=O | -19% | 4% | . | 5% | -2%[59 µM] | .
CC(C)CC(=O)Nc1nc(=S)ss1 | ? | -36% | 17µM* | ? | 1.6µM* | -53*
CCCNC(=O)N1c2ccccc2Sc2ccccc21 | 3% | 1% | -3% | 16% | . | 2
O=C(NCCc1nc2ccccc2n1CCOc1cccc2ccccc12)C1CCCCC1 | -8%[57.1 µM] | . | . | 16%[57 µM] | . | .
Clc1ccc(CN2CCc3c([nH]c4ccccc34)C2)cc1Cl | 16µM* | 32µM* | ? | ? | 28µM* | 36
COc1ccccc1Cc1c(C2CCCCC2)nc2ccc(Br)cn12 | . | . | -9% | . | . | -17
CC(C)c1ccc(CNc2nnnn2C)cc1 | -6% | ? | -1% | 74% | 14% | 6
CC12CN3CC(=O)N4CC5(C)CN(CC(C)(C4)C5=O)C(=O)CN(C1)CC(C)(C3)C2=O | -22% | -8% | -9% | 38% | 35µM* | .
CCOC(=O)COc1ccc(Br)cc1/C=C/c1[nH]c(=O)[nH]c(=O)c1[N+](=O)[O-] | -13% | 13% | -28% | -17% | ? | -59*
COC(=O)Cn1cc(/C=C/c2cc[n+](C)cc2)c2ccccc21 | ? | 45µM* | 39% | 11% | 45µM* | -7
SMILES | JMJD2A Tudor | BAZ2B inh | PLK1 PBD block | HP1b binding inh | G9a block | PI5P4Ka inh
COc1cccc(/C=C2\SC(=S)N(CCC(=O)N3CCCCC3CCO)C2=O)c1 (stereo not drawn) | ? | 32µM* | -14% | ? | 56µM* | 5
COc1ccccc1OCCC(=O)OCC(=O)c1c(N)n(C)c(=O)n(C)c1=O | -22% | ? | -5% | 35% | 50µM* | -3
COc1cccc(NC(=O)CCN2C(=O)c3cccc([N+](=O)[O-])c3C2=O)c1 | -9% | 3% | -14% | 9% | -6% | 7
N#Cc1ccc(/C=C/C(=O)c2ccc3c(c2)OCO3)cc1 | -25% | 0% | -3% | 27% | -3% | 1
O=C(NCc1ccc2c(c1)OCO2)c1nc(S(=O)(=O)Cc2ccccc2)ncc1Cl | -24% | -25% | ? | 9%[57 µM] | 50µM* | -12
NC(=O)c1cccc(Nc2nc(C(N)COCc3ccccc3)cs2)n1 (stereo not drawn) | . | . | -4% | . | . | 0
CC(C)(C)c1ccc(CN2N=Nc3ccccc3S2(=O)=O)cc1 | -12% | -11% | 13µM* | -11% | -24%[0.0925 µM] | -28
Cc1cc(C)c(C#N)c(SCc2ccccc2[N+](=O)[O-])n1 | -13% | -33% | ? | 27% | 10µM* | -1
COc1cccc(Nc2nc(-c3sc(NC(=O)c4ccco4)nc3C)cs2)c1 | ? | ? | ? | -32% | 40µM* | -30
CCCn1c(N)c(N(CCOC)C(=O)c2ccc(N(C)S(=O)(=O)c3ccc(C)cc3)cc2)c(=O)[nH]c1=O | -9% | ? | -12% | 5% | 1µM* | 6
Cc1cc(CNC(=O)c2ccc3c(c2)OCO3)c2ccccc2n1 | -5% | -33% | -9% | 43% | 35µM* | 7
O=C(Nc1ccc(F)c(F)c1)c1ccc(=O)n(Cc2ccc(F)cc2)c1 | 2% | 3% | . | 31%[57 µM] | 5%[59 µM] | .
O=C(NCCc1ccccc1)c1c[nH]c2c(F)cccc2c1=O | ? | 2% | 27µM* | 9% | 20% | 5
CNS(=O)(=O)c1cn(CC(=O)N2CCN(c3cccc(C)c3C)CC2)cc1S(=O)(=O)NC | -14% | -13% | . | 23% | -19%[59 µM] | .
Nc1ccc(C(=O)N/N=C/c2ccc(N3CCOCC3)s2)cc1 | -24% | . | -9% | 19% | . | -1
COc1ccc(OC)c(C(=O)/C=C/c2cccnc2)c1 | -8% | -40% | -12% | 35% | 50µM* | 1
CCOC(=O)C1=C(CN2CCN(c3ccc(OC)cc3)CC2)NC(=O)NC1c1ccc(OC)cc1 (stereo not drawn) | 56µM* | 40µM* | . | -38% | 11µM* | .
Cc1nn(-c2ccccc2)c2[nH]c(=O)c(CNc3ccc4c(c3)OCCO4)cc12 | ? | 35µM* | -14% | -36% | 11µM* | 0
